According to PubChem BioAssay AID1307 (SRMLSC, 2008):
Hit rate of the full screen: of about 1,200 compounds, fewer than 10 were called active.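 Rule for the calls: active = inhibition reaching a set limit at one or more tested concentrations; inactive = inhibition under that limit at every dose.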 A selection follows. Results with a measured potency or affinity are listed apart.

Experiment: yeast RAM network inhibitors, dose response, S. cerevisiae (AID 1307);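 note: 0% = DMSO vehicle wells and 100% = 10 µM 1-NA-PP1 control; higher inhibition means more yeast growth since RAM block rescues cells from 5-FOA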
Conditions: S. cerevisiae RAM network URA3 reporter, 5-FOA growth OD615, hits give high values, yeast express analog-sensitive mutant Cbk1 kinase; at 100 µM unless noted

Max inhibition, inactive:
COc1ccc(C(=O)COC(=O)C(CCSC)NS(=O)(=O)c2ccc(Cl)cc2)cc1 (stereo unspecified) 2.78% [at 25 µM]
COCCn1c(=NC(=O)c2sc3ccccc3c2Cl)sc2cc(S(N)(=O)=O)ccc21 4.98% [at 50 µM]
CCOc1ccc(/C=C2/SC(=S)N(C(C(=O)O)c3ccccc3)C2=O)cc1OCC (stereo unspecified) 3.65%
Cc1ccc(-n2c(SCC(=O)N3CCCc4ccccc43)nnc2-c2cccnc2)c(C)c1 3.12% [at 50 µM]
O=C(O)c1cc(Sc2ccc(Br)cc2)nc2ccccc12 4.44% [at 50 µM]
CCCCc1ccc(N=N/C(C(=O)Nc2ccccc2OC)=C(/C)O)cc1 4.87% [at 50 µM]
O=C(COC(=O)CCN1C(=O)/C(=C\C=C\c2ccccc2)SC1=S)Nc1ccc(Br)cc1 9.41%
O=C(Nc1ccn(Cc2cccc3ccccc23)n1)c1cccnc1 3.63%
CCN(CC)S(=O)(=O)c1cccc(-c2nnc(SCCCC(=O)c3ccccc3)o2)c1 3.65%
O/N=C/c1cc(Br)ccc1OCc1cccc(F)c1 1.58% [at 0.196 µM]
COC(=O)c1scc(C)c1N/N=C(\C)c1ccc(F)cc1F 8.43%
CCCc1nn(C)c(C(=O)Nc2ccc(C(C)(C)C)cc2)c1Cl 3.4%
CCCCOn1c(C)c(C(=O)OCC)c2c3no[n+]([O-])c3ccc21 2.31%
O=C(NCc1ccc2c(c1)OCO2)c1cc(-c2ccccn2)nc2ccccc12 4.19% [at 3.125 µM]
CC(C)(CNC(=S)NCCc1ccccc1)CNC(=S)NCCc1ccccc1 4.96%
CCOC(=O)C(C)Sc1cc(CS(=O)(=O)c2ccccc2)nc(-c2ccccc2)n1 (stereo unspecified) 5.53%
CCN(CC)S(=O)(=O)c1cc(NS(=O)(=O)c2c(Cl)cccc2Cl)ccc1C 3.03% [at 50 µM]
Cc1ccccc1-c1nnn(CC(=O)Nc2ccc3c(c2)OCCO3)n1 4.6%
O=C(O)CCN1C(=O)/C(=C/c2cn(-c3ccccc3)nc2-c2cccs2)SC1=S 5.53%
COc1ccc(C(=O)/C=C/c2ccc(OC)c(COc3ccc(F)cc3)c2)cc1 5.41%
CC(CCc1ccccc1)NC(=O)CNC(=S)N(Cc1cccs1)C1CCCC1 (stereo unspecified) 3.28%
COc1ccc(-c2ccc(-c3noc(-c4cccc(OC)c4)n3)c(OC)n2)cc1 4.12%
CC1(C)CC(C(CCN(Cc2ccccc2)C(=O)c2ccco2)c2ccc(F)cc2)CCO1 (stereo unspecified) 4.56% [at 50 µM]
C=C(C)COc1ccc(-c2[nH]ncc2Oc2ccccc2OCC)c(O)c1 3.4%
CCOC(=O)c1sc(-c2ccccc2)cc1NC(=O)c1ccc(S(=O)(=O)N(CCOC)CCOC)cc1 1.69% [at 12.5 µM]
O=C1Nc2ccccc2/C1=N\N=C\C1=C(N2CCOCC2)C(=C\c2ccccc2)/CC1 19.6%
O=S(=O)(Nc1nc2ccccc2nc1Nc1ccc2c(c1)OCCO2)c1cccs1 5.19%
Cc1cc(C)c(C)c(S(=O)(=O)N2CCC(C(=O)OCC(=O)N3c4ccccc4NC(=O)C3(C)C)CC2)c1C 4.49%
CCOC(=O)c1ccc(NC(=O)Nc2ccc3c4c(cccc24)C(=O)N3CC)cc1 3.19%
CC(C)c1ccc(CNc2cc(N3CCCC3)ccc2[N+](=O)[O-])cc1 5.27%
CCCCc1ccc(-c2csc(/C(C#N)=C\c3ccc(C)o3)n2)cc1 5.43%
O=C(CN(Cc1cccs1)C(=O)CSc1nnc(COc2ccccc2)o1)NC1CCCC1 3.76%
COc1ccc(/C=C2\SC(=O)N(CCC(=O)Nc3ccccc3)C2=O)cc1OC 3.41%
Cc1cc2c(C)ccc(C)c2nc1SCC(=O)c1cccs1 5.59% [at 25 µM]
COc1ccc(O[C@H]2C=C[C@@H](c3ccccc3)O[C@@H]2CO/N=C(\C)CCC(=O)OC[C@H]2O[C@H](c3ccccc3)C=C[C@@H]2Oc2ccc(OC)cc2)cc1 6.56%
Cc1ccc(S(=O)(=O)N2CCC(=O)N(C(COCc3cccc(C(F)(F)F)c3)C(C)C)CC2)cc1 (stereo unspecified) 2.65% [at 0.782 µM]
CCOC(=O)c1c(NC(=O)CSc2nnc(-c3ccco3)o2)sc(C)c1C 4.63% [at 0.391 µM]
CCOC(=O)c1cc(C(C)C)sc1NC(=O)COC(=O)CCS(=O)(=O)c1ccccc1 3.24% [at 50 µM]
Cc1c(N=Nc2ccc(N(C)C)cc2)c(=O)n(-c2ccccc2)n1C 20.4%
COc1ccc(N(CC(=O)NCCSCc2ccco2)S(=O)(=O)c2ccc(C)cc2)cc1 4.74% [at 50 µM]
Cc1ccc(N=C(NOCc2ccc(Cl)cc2Cl)c2nonc2N)c(C)c1 5.27%
CCOC(=O)c1sc(NC(=O)CSc2nnc(-c3ccc(OC)cc3)n2CCOC)nc1C 1.33% [at 0.782 µM]
CCC(=O)NC(=S)Nc1ccc(NC(=S)NC(=O)c2ccccc2)cc1 5.34% [at 50 µM]
O=C(CSc1nnc(-c2ccccc2Br)o1)N1CCc2ccccc2C1 2.54%
N#Cc1ccsc1NC(=O)COC(=O)CCCSc1nc2ccccc2s1 2.77% [at 50 µM]
O=C(/C=C/c1cccc([N+](=O)[O-])c1)NCCSCc1ccccc1Cl 1.79% [at 6.25 µM]
Clc1ccc(CSc2nnc(/C=C/c3ccccc3)o2)cc1 2.78% [at 25 µM]
CCSc1ccc(-c2nn(-c3ccccc3)cc2/C=C(/C#N)C(=O)NCCCOC)cc1 13%
CCOC(=O)c1c(-c2cccs2)csc1NC(=O)COC(=O)c1c(C)noc1C 4.68%
Cc1ccc(NC2=Nc3ccccc3N3C2=Nc2c(c(C)nn2-c2ccccc2)C3c2ccc(O)c(O)c2)cc1 (stereo unspecified) 6.97%
COc1ccc(C(=O)CSc2nc(C(C)(C)C)nc3ccccc23)cc1 2.25% [at 1.563 µM]
Cc1[nH]c2ccccc2c1/C=C/c1nc2ccccc2c(=O)n1-c1ccc([N+](=O)[O-])cc1 6.44%
N#Cc1nc(COc2ccccc2)oc1N1CCN(c2cccc(Cl)c2)CC1 3.36% [at 50 µM]
O=C(COC(=O)c1ccc(-c2ccccc2)cc1)Nc1ccccc1-c1ccccc1 4.8% [at 50 µM]
CC(C)(C)OC(=O)NCCCCCNC(=O)c1[nH]cnc1C(=O)N[C@@H](Cc1ccccc1)C(=O)OCc1ccccc1 6.61%
CCOc1ccc(NS(=O)(=O)c2ccc(NC(=S)NC(=O)CC(C)C)cc2)cc1 3.65% [at 0.196 µM]
COc1cc(CC(NC(C)=O)C(=O)NC2CCN(c3c(Cc4ccccc4)c(C)nc4ncnn34)CC2)cc(OC)c1 (stereo unspecified) 3.02% [at 25 µM]
O=C(/C=C/c1ccccc1)N1CCN(c2cccc(Cl)n2)CC1 6.02%
CCOC(=O)c1c(C)[nH]c(C(=O)C(C)Sc2ccc(Cl)cc2)c1C (stereo unspecified) 2.41% [at 12.5 µM]
O=C(CSCc1ccc(Cl)cc1)Nc1cccc(C(=O)Nc2ccccc2C(=O)O)c1 1.32% [at 0.196 µM]
CCOc1ccc(NC(=O)CSc2nnc(-c3ccccc3Cl)n2Cc2ccco2)cc1 1.32% [at 0.782 µM]
C=CCN1C(=O)C(Cc2ccc(C)cc2)S/C1=N/N=C/c1ccco1 (stereo unspecified) 6.91%
CC(=O)c1cc(C(=O)c2ccccc2)sc1Nc1ccccc1 6.93%
CCOC(=O)c1c(-c2cccc([N+](=O)[O-])c2)csc1NC(=O)CCCOc1ccccc1OC 2.67% [at 50 µM]
COc1ccc(CN(CCC(c2ccccc2)c2ccco2)C(=O)c2ccco2)cc1 (stereo unspecified) 4.81% [at 6.25 µM]
COc1ccccc1NC(=O)C(Sc1ccccc1)c1ccccc1 (stereo unspecified) 2.18% [at 50 µM]
CCOC(=O)/C(=C/c1ccc(N2CCC(c3ccccc3)=N2)cc1)C(C)=O 3.75%
O=C(COC(=O)C1(c2ccccc2F)CCCC1)Nc1ncc(C(F)(F)F)cc1Cl 2.79% [at 0.196 µM]
CCOC(=O)c1cnc(SC)nc1Oc1cccc(NC(=O)c2ccc(C)cc2)c1 5.83% [at 50 µM]
CCCC(CCC)=NNc1ccc(S(=O)(=O)Nc2ccccc2OC)cc1[N+](=O)[O-] 3.78% [at 0.391 µM]
Cc1cccc(COCC(Cc2ccccc2)N2CCN(C(=O)c3ccc(C(F)(F)F)cc3)CCC2=O)c1 (stereo unspecified) 3.28% [at 0.782 µM]
Cc1ccc(NC(=O)COC(=O)CCC(=O)c2ccc(C(C)(C)C)cc2)c([N+](=O)[O-])c1 2.67% [at 0.196 µM]
CCOC(=O)c1sc(NC(=O)CCCn2nc([N+](=O)[O-])cc2C)c(C(=O)OCC)c1C 4.45% [at 0.782 µM]
CCCCCCCCNC(=O)/C(C#N)=C/c1ccc(SC)cc1 5.43%
CCOC(=O)C(C)(C)N(Cc1cccc(C)c1)S(=O)(=O)c1cccc([N+](=O)[O-])c1 2.41% [at 50 µM]
O=C(Nc1ccccc1-c1nnc(SCc2ccccc2)o1)c1ccccc1 4.39% [at 3.125 µM]
